Pf growth 96h – P. falciparum growth inhibition at 96 hour, primary screen for plastid delayed-death inhibitors. P. falciparum luciferase reporter growth, 96 h. Potency, µM (series often up to 28.7 µM), for the others: top-dose activity change, negative = inhibition, hits mostly inhibitors. 320,000 tested, 6.9% active. AID 504834; note: potency is the fitted concentration of half-maximal effect; % is set by controls: 0 for no effect and ±100 for the full control effect
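Erythrocytes infected with luciferase-expressing P. falciparum were dispensed at 2% hematocrit and 0.05% parasitemia (final), then incubated with compounds 96 hours at 37 C in 5% CO2. Luminescence after detection reagent addition reported growth.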
CHX counter – affects cycloheximide protein synthesis inhibition readout, counter-screen. cell reporter, cycloheximide protein synthesis inhibition counterscreen. max response, %. 300,000 tested, 12% active; in the data active = max response mostly above about 13%, no sharp cut-off; inactive = mostly below about 14%; note: read at 38.3 µM for the half of the compounds with a filed dose; 0% is about no effect
Pf growth 48h – inhibits P. falciparum growth in the first generation, 48 h; P. falciparum luciferase growth in erythrocytes, 48 h; Potency, µM (highest dose often 28.7 µM), for the others: at the highest dose activity change, negative = inhibition, usual class: inhibitors; 310,000 tested, 5.9% active; AID 504832; note: potency is the fitted concentration of half-maximal effect; % is set by controls: 0 for no effect and ±100 for the full control effect
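Firefly luciferase activity from engineered P. falciparum reports growth; inhibitors lower the luminescent signal. Cultures contained 2% hematocrit erythrocytes at 0.1% final parasitemia.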
HCV inhibitor – HCV inhibition. Potency, µM (highest dose often 41.8 µM), inactives show at the highest dose activity change, negative = inhibition, actives largely listed as inhibitors. 340,000 tested, 3.4% active. Huh7.5.1 HCVcc-Cre infection, luciferase reporter, 44 h; note: potency is the fitted concentration of half-maximal effect; % is set by controls: 0 for no effect and ±100 for the full control effect
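A cell-based infection assay in which seeded cells (1,000 per well) receive test compound after 4 h, are inoculated with HCVcc-Cre at approximately 0.5 moi, and are incubated 44 h before luminescence detection.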
AMA1-RON2 inh – inhibitors of Plasmodium falciparum AMA1-RON2 interaction | AlphaScreen AMA1-biotinylated RON2 peptide binding | Potency, µM (doses to about 58.2 µM), for the others: top-dose activity change, negative = inhibition, actives largely listed as inhibitors | 360,000 tested, 0.2% active;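 note: potency is the fitted concentration of half-maximal effect; 0% = vehicle wells and -100% = peptide control; nearly all actives have a fitted effect of over 45% in size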
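AMA1 (3D7) with his tag at 25 nM final met compounds first, then biotinylated RON2 peptide at 25 nM; detection used donor plus acceptor beads, 10 µg/mL apiece, read by AlphaScreen after 30 min at room temperature.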
Shiga inhibitor – blocks Shiga toxin action in Vero cells; 290,000 tested, 9.2% active; inhibition, % at 38.7 µM; Vero cells, Shiga toxin protein synthesis inhibition reporter; AID 2315; in the data active = inhibition mostly above about 28%, no sharp cut-off; inactive = mostly below about 43%; note: 0% is about no effect
* = called active by the depositor; ? = inconclusive; . = not tested or not shown; [ ] = remark or other dose. Only some compounds are listed: those with a hit (about 21% of all), similar ones and a draw of the others. Unless noted, calls come from the whole dose curve; as a rule, active = well fitted curve in the direction sought with a large enough effect; inconclusive = small, poorly fitted or top-dose-only effect, or another doubt; inactive = no such curve, though single readings can be large; an effect the other way counts as inactive or inconclusive.

SMILES	Pf growth 96h	CHX counter	Pf growth 48h	HCV inhibitor	AMA1-RON2 inh	Shiga inhibitor
CC(C)(C)n1nnnc1C(c1ccncc1)N(Cc1ccccc1)Cc1ccco1 (configuration not stated)	.	7	13µM*	-14%	30%	8
C[C@H](NC(=O)Nc1cccc(Br)c1)C(=O)O	33%	-1	18%	19%	15%	25
COc1ccc(C(C(=O)NC(C)(C)C)N(CCO)C(=O)CCC(=O)Nc2cc(C)on2)cc1 (configuration not stated)	0%	-5	-12%	8%	19%	-14
O=C(OCC(=O)N1CCN(c2ccccc2)CC1)c1ccc[n+]([O-])c1	45%[5.75 µM]	7	23%[5.75 µM]	-10%	-6%	18
CCOc1ccc(NC(=O)C(CC)NC(=O)c2ccccc2CO)cc1 (configuration not stated)	.	-12	.	-9%	-10%	-28
O=[N+]([O-])c1nn(-c2ccc3c(c2)OCCO3)n(O)c1=NCCCO	42%	18*	24%	11µM*	5%	48*
CCc1ccc(-c2csc(-c3c[nH]c4ccccc34)n2)cc1	?	62*	91%	?	-10%	38*
Cn1c2c(c(=O)n(C)c1=O)C(C(F)(F)F)(C(F)(F)F)N=C(CCC1CCCCC1)N2	12µM*	-2	?	?	-1%	20
O=C(NC1CCN(Cc2ccccc2)CC1)c1cc(S(=O)(=O)Nc2ccc(F)cc2)ccc1Cl	9.3µM*	.	9.3µM*	?	-1%	.
CCCCNC(=O)CCc1nc2cccnc2n1Cc1ccccc1	29%	1	32%	2%	11%	-9
c1ccc(CSc2ncn(-c3ccccc3)n2)cc1	-24%	46*	205%	1%	28%	105*
O=C(NC1CCCCC1)C(c1ccncc1)N(C(=O)c1csnn1)c1ccccc1 (configuration not stated)	16%	-10	17%	2%	24%	18
Cc1cc(NC(=O)c2cc(-c3ccccn3)nc3ccc(Br)cc23)no1	16%	-4	-4%	-6%	42%	-15
COc1nc(NC(C)(C)C)nc(Oc2ccc(=O)n(C)n2)n1	12µM*	-6	.	20%	-2%	-9
CC(=O)OCC1=C(C(=O)O)N2C(=O)[C@@H](NC(=O)CSc3ccncc3)[C@@H]2SC1	?	.	-3%	.	.	.
C=CCN1C(=O)C(CC(=O)NCC)SC1=Nc1ccccc1CC (configuration not stated)	-20%	-2	4%	2%	-7%	-17
CC1CCCCC1NC(=O)Cn1c(=O)oc2cc(S(=O)(=O)N3CCCC3)ccc21 (configuration not stated)	10µM*	-1	-8%	-19%	1%	-1
CCN(CC)CC(C)CNC(=O)CN1C(=O)CSc2ccc(S(=O)(=O)N3CCOCC3)cc21 (configuration not stated)	13µM*	-6	-8%	4%	-4%	-13
O=C(c1cc(-c2ccc(Br)cc2)on1)N1CCCC1	25%	33*	203%	6%	1%	118*
Cc1ccc(-c2ccc(S(=O)(=O)NCc3ccco3)cc2)cc1	3%	0	19%	9%	-9%	4
COCCCNc1oc(-c2ccccc2F)nc1C#N	21%	24*	.	?	2%	34
Nc1ccc(CSc2ccc(Cl)cc2)cc1	58%	24*	68%	-2%	8%	59*
O=C(CN(Cc1ccccc1Cl)C(=O)c1csnn1)NCc1ccc2c(c1)OCO2	1%	-2	-20%	-4%	-9%	-10
O=S1(=O)C2CC3C=CC2(O3)C(O)C(Cc2ccccc2)N1Cc1cccc(C(F)(F)F)c1 (configuration not stated)	.	-4	.	.	.	3
O=C(CSc1nc2ccccc2o1)Nc1nccs1	?	28*	118%	-2%	37%	31
SMILES	Pf growth 96h	CHX counter	Pf growth 48h	HCV inhibitor	AMA1-RON2 inh	Shiga inhibitor
O=C(Nc1ccccc1C(F)(F)F)c1cc(-c2ccccc2O)on1	0.47µM*	37*	1µM*	4%	-2%	83*
O=[N+]([O-])c1ccc(-c2cnc(NO)nc2)cc1	?	-2	12µM*	-1%	48%[11.6 µM]	4
Cc1cccc(NC(=O)N2CCCC(CNC(=O)c3ccccc3Cl)C2)c1C (configuration not stated)	?	7	3%	5%	10%	23
NS(=O)(=O)c1ccc(N/N=C/c2ccncc2)cc1	?	7	6.6µM*	5%	1%	28
CCOc1ccc2c(c1)C(=NNC(=O)c1ccccn1)c1cc(OCC)ccc1-2	.	.	.	-21%	9%	.
CCCCCNC(=O)Cn1c(=O)c2c(ncn2CC(C)C)n(Cc2ccccc2)c1=O	0%	-3	?	-12%	-16%	-8
O=C(Cn1ncc2c([nH]c3ccccc32)c1=O)N1CCN(c2ccccn2)CC1	1.3µM*	0	-14%	14%	10%	-4
C/C=C/COC(=O)c1[nH]c2c(c1C)C(=O)CC(c1ccc(N(C)C)cc1)C2 (configuration not stated)	17%	23*	?	5.6µM*	-16%	20
Cc1ccc(O)c(-c2cc(C(=O)Nc3cccnc3)[nH]n2)c1	2.9µM*	31*	3.7µM*	-26%	87%	80*
O=C(Nc1ccc(N2CCN(Cc3ccccc3)CC2)cc1)c1ccco1	10%	13*	?	2%	-6%	65*
O=C(O)c1cc(-c2ccc(O)cc2)on1	?	-1	8%	-4%	-1%	3
CCOc1ccc(CCNS(=O)(=O)c2ccc3c(c2)oc(=O)n3C)cc1OCC	13µM*	5	-3%	11%	-6%	-7
Cc1ccc(C(=O)Nc2sc3c(c2C(=O)O)CCC(C)C3)o1 (configuration not stated)	.	.	.	?	2%	.
Cc1ccccc1C(=O)Oc1cccc2c(O)cccc12	?	9	?	-28%	-2%	12
CC(Sc1nnc2ccccn12)C(=O)Nc1ccc2c(c1)OCO2 (configuration not stated)	24%	14	22%	5%	-8%	23
Brc1ccc(CSc2nnc3ccccn23)cc1	14%	26*	23%	15%	12%	50*
CCOC(=O)CCNC(=O)c1ccccc1Br	4%	3	35%	0%	3%	32
O=C(CS(=O)(=O)c1ccccc1)c1cc2ccccc2oc1=O	56%	32*	20%	-14%	4%	63*
COc1ccc(C2(c3ccc(OC)cc3)NC(=O)N(CC(=O)Nc3ccccc3C(F)(F)F)C2=O)cc1	12µM*	2	?	?	4%	-23
COC(=O)C(C)Oc1ccc2c(c1)O/C(=C\c1ccco1)C2=O (configuration not stated)	3%	37*	7%	10%	-17%	71*
CC(C)(C)c1cc(NS(=O)(=O)c2ccc(Br)s2)no1	-26%	11	11%	-1%	6%	-6

Bioassay records as filed in PubChem.
